Test results taken from PubChem BioAssay (NCI).
Compounds without any hit were thinned out: in the full panel of roughly 79,000, 15% have a hit. Active and inactive are the calls of the source. Rule as the data show it: active = growth inhibition above about 70%; inactive = the rest.

Assay: NCI Yeast Anticancer Drug Screen. Data for the sgs1 mgt1 strain (AID 161);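 also: 0% = growth of cultures given vehicle only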
Settings: S. cerevisiae sgs1 mgt1 strain, at 50.0 µM (retest, dose inferred, filed as 5.0), stronger effect = higher value
Outline: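 Growth of a repair-deficient yeast mutant was monitored after compound treatment and expressed as inhibition relative to vehicle-treated cultures.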

Row | Structure (SMILES) | growth inhibition
1 | CCCCCCCCCCCCCCCBr | 6% (inactive)
2 | CCCCCCCCCCCC(=O)OCC(C)C | 4% (inactive)
3 | O[Si](O)(c1ccccc1)c1ccccc1 | 92% (active)
4 | O=C(c1ccccc1)C(C(=O)c1ccccc1)c1ccc2ccccc2n1 | -1% (inactive)
5 | O=C1C=CC(=O)N1c1ccccc1[N+](=O)[O-] | 99% (active)
6 | CCCCCCCCCCCC(O)=C1C(=O)CC(O)CC1=O (centres undefined) | 98% (active)
7 | OCCc1cccc2ccc3ccccc3c12 | 59% (inactive)
8 | O=C1C(=O)C(Cl)=C(Cl)C(Cl)=C1Cl | 95% (active)
9 | O=C1C=CC2C(=O)c3ccccc3C(=O)C2=C1 (centres undefined) | 72% (active)
10 | O=C(N(c1ccc(Cl)cc1)c1ccc(Cl)cc1)C(Cl)(Cl)Cl | 69% (inactive)
11 | COc1cccc2c1S(=O)(=O)C(c1ccccc1)=CC2=O | 99% (active)
12 | COc1cc(-c2nn3c(=O)n(-c4ccc(Cl)cc4)c(=O)nc3s2)cc(OC)c1OC | 4% (inactive)
13 | O=[N+]([O-])C1(CO)COC(CCc2ccccc2)OC1 (centres undefined) | 5% (inactive)
14 | COc1ccc(C(=O)CCc2c[nH]c3ccccc23)c(O)c1 | 46% (inactive)
15 | CC/C(=C(\CC)c1ccc(OCCN2CCOCC2)cc1)c1ccc(OCCN2CCOCC2)cc1 | 88% (active)
16 | CCCCCCCCCCCN1C(=O)c2ccccc2S1(=O)=O | 80% (active)
17 | CCCCCCCCCCCC(=O)NN | 68% (inactive)
18 | CCN1CCC(O)(/C=C/c2ccccc2)C(C(=O)/C=C/c2ccccc2)C1 (centres undefined) | 82% (active)
19 | NC(=S)NNCCC(=O)Nc1ccccc1C(F)(F)F | 4% (inactive)
